Out of some 85,000 compounds screened, about 440 (0.52%) showed an effect of 50% or more. The entries come from a sample that favours strong results as a whole.
Test: In vitro enzyme assay to detect hydrolysis of chlorophenol red-beta-D-[…] directly proportional to the number of Toxoplasma stably expressing beta-galactosidase
Type: functional, organism-based, Toxoplasma gondii
Set-up: scale not given: in the data most compounds retested in dose-response had high values

Row | SMILES | Percent Effect (50 µM) [%] | Percent Effect (10 µM) [%]
1 | O=C(c1cc(C2CC2)n[nH]1)N1CCCC(O)(CO)CC1 (stereo not given) | 4.237 | –
2 | Cn1cc(CN(C(=O)c2ccc(O)c(Cl)c2)C2CC2)cn1 | – | -12.14
3 | COc1ccc(S(=O)(=O)N2CCN(C)CC2)c(C)c1C | 5.644 | –
4 | CN(C)C(=O)C1CCN(Cc2ccccc2F)CC1 | -0.8921 | –
5 | O[C@@H]1CN(Cc2ccccc2)C[C@@H]1O | 8.775 | –
6 | NCc1ccc(N2CCS(=O)(=O)CC2)cc1 | 2.889 | –
7 | CC(=O)N1CCN(C(=O)CCC(C)C)CC1 | -13.31 | –
8 | CN(C)CCCN(CCC#N)C(=O)c1ccccn1 | 5.806 | –
9 | CS(=O)(=O)CCN1CCC(C(N)=O)CC1 | 50.58 | –
10 | COc1cccc2ccc(CN3CC[C@@H](O)C3)nc12 | 11.26 | –
11 | CCc1cc(NCc2cccnc2)n2nccc2n1 | 3.949 | –
12 | CN(Cc1cc2cc(F)ccc2[nH]1)c1cc(C2CCCNC2)ncn1 (stereo not given) | – | 38.81
13 | COC(C(=O)NC1(C)CCOCC1)c1ccccc1 (stereo not given) | -2.025 | –
14 | O=C(c1cnsn1)N1CCN(C2CC2)C(=O)C1 | 91.53 | –
15 | COCC(=O)Nc1c[nH]nc1C1CCCNC1 (stereo not given) | -10.17 | –
16 | Cc1cc(C(=O)NCCc2noc(C3CC3)n2)nn1C | 97.7 | –
17 | Nc1ccnn1Cc1ccccn1 | -24.54 | –
18 | O=C(Nc1cnccn1)c1ccc(F)cn1 | 3.391 | –
19 | Cc1ccc(CN2CCC(N)C2=O)cc1 (stereo not given) | 0.3266 | –
20 | CCOc1ccccc1CNCC1CCN(CC(C)O)CC1 (stereo not given) | – | -9.723
21 | O=C(OCCOc1cccnc1)C1CC1 | 43.8 | –
22 | Cc1cc(C(=O)Nc2ccnc(C)c2Cl)cc(O)n1 | 12.01 | –
23 | CN(C)c1nc(N)nc(CN2CCCC2c2cccs2)n1 (stereo not given) | – | 12.16
24 | Cc1ccc(NC(=O)CCCNC(=O)C2CC2)cc1 | 98.6 | –
25 | CSCc1ccc(C(=O)N2CC(CC(N)=O)C2)cc1 | -6.52 | –
26 | Cn1cc(N2CC3(CCN(Cc4nccs4)CC3)OCC2=O)cn1.O=C(O)C(F)(F)F | – | 66.73
27 | Cc1cccc(C2CCCN2)n1 (stereo not given) | -3.572 | –

Row | SMILES | Percent Effect (50 µM) [%] | Percent Effect (10 µM) [%]
28 | Cc1ccc(CN(C)C(=O)CSc2nncn2C)o1 | 6.979 | –
29 | Cn1nnc(NC(=O)c2ccc(C#N)cc2F)n1 | -8.268 | –
30 | O=C(Nc1ccc(-n2nccn2)cc1)N1CCC(O)C1 (stereo not given) | -2.451 | –
31 | Cc1noc(C)c1CCCNC(=O)Nc1ccc2c(c1)CC(=O)N2 | – | -25.73
32 | c1cc(SCCOCC2CCCO2)ccn1 (stereo not given) | 73.14 | –
33 | CCOCCCNC(=O)c1cn(CC)nc1C | – | 0.2391
34 | Cn1ncnc1CCNc1cc(C2CC(N)C2)ncn1 (stereo not given) | 22.67 | –
35 | CN(C)c1ccc(NC(=O)CCc2cccnc2)cn1 | -6.854 | –
36 | CNC(=O)c1cccc(NC(C)C(=O)NCC(C)C)c1 (stereo not given) | -5.14 | –
37 | NC1CSc2ccccc21 (stereo not given) | 16.15 | –
38 | CSCCC(=O)NC(C1CCNCC1)[C@H]1C[C@H](O)C1 (stereo not given in full) | 2.303 | –
39 | Cc1ccc(NC(=O)CN2CCNCC2)c(C)c1 | -5.303 | –
40 | CC(=O)NCCNC(=O)CC(C)C1CCCCC1 (stereo not given) | -13.76 | –
41 | Cc1cc(C(=O)Nc2cccc(C[S+](C)[O-])c2)on1 (stereo not given) | 98.42 | –
42 | NC(=O)C[C@H](N)c1ccccc1 | 8.251 | –
43 | O=C(CCC1CCCCC1)N1CC[S+]([O-])CC1 | -3.074 | –
44 | COCCN(C)Cc1ccnc(N)c1 | -7.11 | –
45 | CN(C)CC1CNCCO1 (stereo not given) | -14.23 | –
46 | CN1CCCN(C(=O)c2ccc(C#N)cc2)CC1 | -7.834 | –
47 | CC(=O)Cc1ccn(C(C)C)n1 | -14.04 | –
48 | N[C@@H]1CC[C@H](C(=O)NCc2csc(N3CCCC3)n2)C1 | 62.86 | –
49 | Cc1ccc(CN(CCCn2ccnc2)Cc2cccs2)s1.O=C(O)CC(O)(CC(=O)O)C(=O)O | – | 13.55
50 | CN1CCc2nc(NC(=O)c3cncc(Br)c3)sc2C1 | -4.285 | –
51 | CCn1nc2c(cc1=O)CN(c1ncnc3sccc13)CC2 | – | 58.75
52 | CC(=O)Nc1nc(C(=O)Nc2nccs2)cs1 | 1.313 | –
53 | Cc1nnc2n1N=C(c1ccccc1)CS2 | 84.29 | –
54 | CCSCCC(C)N(C)C(=O)c1ccn(C)c(=O)c1 (stereo not given) | -4.294 | –

Row | SMILES | Percent Effect (50 µM) [%] | Percent Effect (10 µM) [%]
55 | O=S(=O)(c1ccc2c(c1)OCCO2)N1CCCNCC1 | 3.594 | –
56 | CC(C)(C)c1ccc(-n2ncc3c2CCCC3N)cc1 (stereo not given) | – | 50.93
57 | Cc1ccc(-c2[nH]c3ccccc3c2C(=O)O)c(C)c1 | – | -0.6823
58 | O=C(CCn1cccn1)Nc1cncc(Br)c1O | -6.766 | –
59 | O=C(CSc1nnnn1Cc1cccs1)NC1CC1 | -25.88 | –
60 | Brc1cc2c(cc1CN1CCCNCC1)OCO2 | -4.823 | –
61 | COc1cc(OC)cc(N2CC(N)CC2=O)c1 (stereo not given) | 17.36 | –
62 | NC1CCN(C(=O)C2CCCC2)C1 (stereo not given) | 2.86 | –
63 | COCc1nc(C2CCN(S(C)(=O)=O)C2)no1 (stereo not given) | -61 | –
64 | CCn1ncnc1C(C)NC(=O)c1cc(Cl)ccc1F (stereo not given) | 1.166 | –
65 | Cn1cc(-c2cnc(N3CCCC3)nc2)cc1C(=O)O | – | -6.676
66 | COC(=O)c1cnc2[nH]nc(C)c2c1 | 55.45 | –
67 | Cc1nn(C)cc1-c1cc(C(F)(F)F)nc(NC2CCN(C)CC2)n1 | – | 3.167
68 | CCC=C(C)C(=O)NCC(C)N1CCN(CC)CC1 (stereo not given) | 11.7 | –
69 | O=c1[nH]cccc1-c1nccc(C2(c3ccccc3Cl)CCNCC2)n1 | – | 22.57
70 | Cc1[nH]c2ccccc2c1-c1ccnc(NCCN2CCOCC2)n1 | – | -5.812
71 | Cn1nc(CC#N)c2ccccc21 | -11.92 | –
72 | CCNc1nc(-c2cccnc2)c(-c2ccnc(NCCO)n2)s1 | – | 32.17
73 | CCC(=O)N1CCN(c2nc(C)nc3c(C)nn(C)c23)CC1 | – | 56.36
74 | CCCNC(=O)N1CCN(CCC)CC1 | -47.68 | –
75 | Cc1cccc(Cn2cc(Br)c(NS(C)(=O)=O)n2)c1 | – | 46.94
76 | CC(C1CCN(Cc2c[nH]cn2)CC1)N1CCCC1 (stereo not given) | 21.18 | –
77 | Cc1ccc(CNC(=O)c2cc(C)n(C)n2)o1 | – | 75.49
78 | N[C@@H]1CC[C@@H]1NC(=O)c1scc2c1OCCO2 | -7.783 | –
79 | CN(C)C(=O)CN(C)c1ncc(C(F)(F)F)cc1Cl | 0.3926 | –
80 | Cc1nnc(SCCNC(=O)CC2C=CS(=O)(=O)C2)s1 (stereo not given) | 45.65 | –
